In article PMC11006913 one finds binding signal data, which are given here for four sequences.

Holding throughout (assay): PBM; 200 nM protein, PBS
Conditions in all cases: dsDNA, one strand shown

In test [1] the target is HESX1 (Homo sapiens, UniProt Q9UBX0 95-180, R165K).
For test [2], the target named is HOXB4 (Homo sapiens, UniProt P17483 148-234).
Test [3] has as its target SHOX (Homo sapiens, UniProt O15266 103-189).
Test [4] concerns the target HESX1 (Homo sapiens, UniProt Q9UBX0 95-180).
In another test the target is HOXA4 (Homo sapiens, UniProt Q00056 201-287, R217L).
For test [5], the target named is HOXB4 (Homo sapiens, UniProt P17483 148-234, V174I).
Test [6] deals with ALX1 (Homo sapiens, UniProt Q15699 118-204, L144V).
For test [7], the target named is ALX3 (Homo sapiens, UniProt O95076 139-225, N203Q).
The target of test [8] is SHOX (Homo sapiens, UniProt O15266 103-189, R173C).
In test [9] the target is ALX1 (Homo sapiens, UniProt Q15699 118-204, L144R).
The target in test [10] is ALX3 (Homo sapiens, UniProt O95076 139-225).
In test [11] the target is PROP1 (Homo sapiens, UniProt O75360 56-141).
For test [12], the target named is HESX1 (Homo sapiens, UniProt Q9UBX0 95-180, R109Q).
Test [13] has as its target PROP1 (Homo sapiens, UniProt O75360 56-141, R99H).
Test [14] deals with ALX3 (Homo sapiens, UniProt O95076 139-225, L168Q).
The target in test [15] is HESX1 (Homo sapiens, UniProt Q9UBX0 95-180, P111T).
Test [16] has as its target ALX3 (Homo sapiens, UniProt O95076 139-225, L168V).
Test [17] deals with PROP1 (Homo sapiens, UniProt O75360 56-141, F88S).
Test [18] addresses HESX1 (Homo sapiens, UniProt Q9UBX0 95-180, F115L).
Test [19] deals with ALX3 (Homo sapiens, UniProt O95076 139-225, N203S).
Chain of ALX3 (Homo sapiens, UniProt O95076 139-225, N203S) (O95076 139-225 N203S): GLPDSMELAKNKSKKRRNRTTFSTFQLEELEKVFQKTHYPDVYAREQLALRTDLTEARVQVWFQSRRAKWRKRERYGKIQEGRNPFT

Chain of PROP1 (Homo sapiens, UniProt O75360 56-141, R99H) (O75360 56-141 R99H): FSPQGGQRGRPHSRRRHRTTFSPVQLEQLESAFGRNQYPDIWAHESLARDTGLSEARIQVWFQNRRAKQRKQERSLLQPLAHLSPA
Chain of HESX1 (Homo sapiens, UniProt Q9UBX0 95-180, R109Q) (Q9UBX0 95-180 R109Q): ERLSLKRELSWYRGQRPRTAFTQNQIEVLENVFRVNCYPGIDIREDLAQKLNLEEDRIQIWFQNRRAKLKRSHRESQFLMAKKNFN
Chain of ALX1 (Homo sapiens, UniProt Q15699 118-204, L144V) (Q15699 118-204 L144V): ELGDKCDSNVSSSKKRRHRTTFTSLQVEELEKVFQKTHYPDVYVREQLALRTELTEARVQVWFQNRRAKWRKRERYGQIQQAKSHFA
Chain of HESX1 (Homo sapiens, UniProt Q9UBX0 95-180, F115L) (Q9UBX0 95-180 F115L): as the sequence (Q9UBX0 95-180 R109Q) above, with Q15R, F21L counted along it
Chain of ALX3 (Homo sapiens, UniProt O95076 139-225) (O95076 139-225): as the sequence (O95076 139-225 N203S) above, with S65N counted along it
Chain of HOXB4 (Homo sapiens, UniProt P17483 148-234, V174I) (P17483 148-234 V174I): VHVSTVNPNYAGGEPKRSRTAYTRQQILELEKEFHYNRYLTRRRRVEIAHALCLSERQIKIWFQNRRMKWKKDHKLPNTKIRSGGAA
Chain of SHOX (Homo sapiens, UniProt O15266 103-189, R173C) (O15266 103-189 R173C): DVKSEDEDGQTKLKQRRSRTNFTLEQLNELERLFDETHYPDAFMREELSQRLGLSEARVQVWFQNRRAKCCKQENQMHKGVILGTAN
Chain of HOXA4 (Q00056 201-287 R217L): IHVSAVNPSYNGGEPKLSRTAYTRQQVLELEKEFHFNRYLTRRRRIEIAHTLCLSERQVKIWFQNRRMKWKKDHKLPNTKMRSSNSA
Chain of ALX3 (Homo sapiens, UniProt O95076 139-225, L168V) (O95076 139-225 L168V): as the sequence (O95076 139-225 N203S) above, with L30V, S65N counted along it
Chain of ALX3 (Homo sapiens, UniProt O95076 139-225, L168Q) (O95076 139-225 L168Q): as the sequence (O95076 139-225 N203S) above, with L30Q, S65N counted along it
Chain of ALX3 (Homo sapiens, UniProt O95076 139-225, N203Q) (O95076 139-225 N203Q): as the sequence (O95076 139-225 N203S) above, with S65Q counted along it
Chain of PROP1 (Homo sapiens, UniProt O75360 56-141) (O75360 56-141): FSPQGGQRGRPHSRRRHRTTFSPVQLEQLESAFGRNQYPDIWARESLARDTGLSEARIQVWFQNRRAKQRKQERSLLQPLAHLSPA
Chain of HESX1 (Homo sapiens, UniProt Q9UBX0 95-180) (Q9UBX0 95-180): as the sequence (Q9UBX0 95-180 R109Q) above, with Q15R counted along it
Chain of PROP1 (Homo sapiens, UniProt O75360 56-141, F88S) (O75360 56-141 F88S): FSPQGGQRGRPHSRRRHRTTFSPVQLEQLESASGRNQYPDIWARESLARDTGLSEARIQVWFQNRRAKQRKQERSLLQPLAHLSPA
Chain of ALX1 (Homo sapiens, UniProt Q15699 118-204, L144R) (Q15699 118-204 L144R): as the sequence (Q15699 118-204 L144V) above, with V27R counted along it
Chain of HESX1 (Homo sapiens, UniProt Q9UBX0 95-180, P111T) (Q9UBX0 95-180 P111T): as the sequence (Q9UBX0 95-180 R109Q) above, with Q15R, P17T counted along it
Chain of HOXB4 (Homo sapiens, UniProt P17483 148-234) (P17483 148-234): as the sequence (P17483 148-234 V174I) above, with I27V counted along it
Chain of HESX1 (Homo sapiens, UniProt Q9UBX0 95-180, R165K) (Q9UBX0 95-180 R165K): as the sequence (Q9UBX0 95-180 R109Q) above, with Q15R, R71K counted along it
Chain of SHOX (Homo sapiens, UniProt O15266 103-189) (O15266 103-189): as the sequence (O15266 103-189 R173C) above, with C71R counted along it

Regarding CCTAATTA, the binding signal in the test with HESX1 [1] is 13.4 upbm affinity estimate (log intensity, higher = more binding, comparable within an allelic series); with HOXB4 [2], 13.5 upbm affinity estimate (log intensity, higher = more binding, comparable within an allelic series); with SHOX [3], 13 upbm affinity estimate (log intensity, higher = more binding, comparable within an allelic series); with HESX1 [4], 13.3 upbm affinity estimate (log intensity, higher = more binding, comparable within an allelic series); in the test with HOXA4, 12.6 upbm affinity estimate (log intensity, higher = more binding, comparable within an allelic series); with HOXB4 [5], 14.2 upbm affinity estimate (log intensity, higher = more binding, comparable within an allelic series). Besides, the binding signal was 12.2 upbm affinity estimate (log intensity, higher = more binding, comparable within an allelic series) in the test with ALX1 [6]; 8.45 upbm affinity estimate (log intensity, higher = more binding, comparable within an allelic series) with ALX3 [7]; 10.4 upbm affinity estimate (log intensity, higher = more binding, comparable within an allelic series) with SHOX [8]; 11.8 upbm affinity estimate (log intensity, higher = more binding, comparable within an allelic series) in the test with ALX1 [9]; 12.9 upbm affinity estimate (log intensity, higher = more binding, comparable within an allelic series) with ALX3 [10]; 12.1 upbm affinity estimate (log intensity, higher = more binding, comparable within an allelic series) with PROP1 [11]. The binding signal in the test with HESX1 [12] was 9.96 upbm affinity estimate (log intensity, higher = more binding, comparable within an allelic series); in the test with PROP1 [13], 12.2 upbm affinity estimate (log intensity, higher = more binding, comparable within an allelic series); in the test with ALX3 [14], 11.2 upbm affinity estimate (log intensity, higher = more binding, comparable within an allelic series); with HESX1 [15] it was 12 upbm affinity estimate (log intensity, higher = more binding, comparable within an allelic series); in the test with ALX3 [16], 10.8 upbm affinity estimate (log intensity, higher = more binding, comparable within an allelic series); in the test with PROP1 [17], 7.86 upbm affinity estimate (log intensity, higher = more binding, comparable within an allelic series). In addition, the binding signal was 8.21 upbm affinity estimate (log intensity, higher = more binding, comparable within an allelic series) in the test with HESX1 [18] and 8.58 upbm affinity estimate (log intensity, higher = more binding, comparable within an allelic series) with ALX3 [19].

As to AGCAATTA, the binding signal with HESX1 [1] is 12.6 upbm affinity estimate (log intensity, higher = more binding, comparable within an allelic series); with HOXB4 [2] it was 13 upbm affinity estimate (log intensity, higher = more binding, comparable within an allelic series); with SHOX [3] it was 11.9 upbm affinity estimate (log intensity, higher = more binding, comparable within an allelic series); with HESX1 [4] it was 12.7 upbm affinity estimate (log intensity, higher = more binding, comparable within an allelic series); with HOXA4 it was 12 upbm affinity estimate (log intensity, higher = more binding, comparable within an allelic series); in the test with HOXB4 [5] it was 13.7 upbm affinity estimate (log intensity, higher = more binding, comparable within an allelic series). Also, the binding signal is 11.6 upbm affinity estimate (log intensity, higher = more binding, comparable within an allelic series) with ALX1 [6]; 8.32 upbm affinity estimate (log intensity, higher = more binding, comparable within an allelic series) in the test with ALX3 [7]; 9.41 upbm affinity estimate (log intensity, higher = more binding, comparable within an allelic series) with SHOX [8]; 11.3 upbm affinity estimate (log intensity, higher = more binding, comparable within an allelic series) with ALX1 [9]; 12.4 upbm affinity estimate (log intensity, higher = more binding, comparable within an allelic series) with ALX3 [10]; 11.4 upbm affinity estimate (log intensity, higher = more binding, comparable within an allelic series) in the test with PROP1 [11]. Moreover, the binding signal with HESX1 [12] was 9.19 upbm affinity estimate (log intensity, higher = more binding, comparable within an allelic series); with PROP1 [13] it was 11.4 upbm affinity estimate (log intensity, higher = more binding, comparable within an allelic series); with ALX3 [14], 10.5 upbm affinity estimate (log intensity, higher = more binding, comparable within an allelic series); with HESX1 [15], 11.1 upbm affinity estimate (log intensity, higher = more binding, comparable within an allelic series); with ALX3 [16] it was 9.97 upbm affinity estimate (log intensity, higher = more binding, comparable within an allelic series); with PROP1 [17] it was 7.59 upbm affinity estimate (log intensity, higher = more binding, comparable within an allelic series). Further, the binding signal with HESX1 [18] is 7.88 upbm affinity estimate (log intensity, higher = more binding, comparable within an allelic series); in the test with ALX3 [19], 8.41 upbm affinity estimate (log intensity, higher = more binding, comparable within an allelic series).

With CTAATTGA, the binding signal with HESX1 [1] was 13.2 upbm affinity estimate (log intensity, higher = more binding, comparable within an allelic series); with HOXB4 [2], 13.3 upbm affinity estimate (log intensity, higher = more binding, comparable within an allelic series); in the test with SHOX [3], 12.6 upbm affinity estimate (log intensity, higher = more binding, comparable within an allelic series); with HESX1 [4], 13.2 upbm affinity estimate (log intensity, higher = more binding, comparable within an allelic series); with HOXA4, 12 upbm affinity estimate (log intensity, higher = more binding, comparable within an allelic series); with HOXB4 [5], 14 upbm affinity estimate (log intensity, higher = more binding, comparable within an allelic series). The binding signal is 11.9 upbm affinity estimate (log intensity, higher = more binding, comparable within an allelic series) in the test with ALX1 [6]; 8.21 upbm affinity estimate (log intensity, higher = more binding, comparable within an allelic series) in the test with ALX3 [7]; 9.97 upbm affinity estimate (log intensity, higher = more binding, comparable within an allelic series) in the test with SHOX [8]; 11.5 upbm affinity estimate (log intensity, higher = more binding, comparable within an allelic series) in the test with ALX1 [9]; 12.7 upbm affinity estimate (log intensity, higher = more binding, comparable within an allelic series) in the test with ALX3 [10]; 11.8 upbm affinity estimate (log intensity, higher = more binding, comparable within an allelic series) in the test with PROP1 [11]. For the same sequence, the binding signal is 9.83 upbm affinity estimate (log intensity, higher = more binding, comparable within an allelic series) with HESX1 [12]; 12.1 upbm affinity estimate (log intensity, higher = more binding, comparable within an allelic series) with PROP1 [13]; 10.8 upbm affinity estimate (log intensity, higher = more binding, comparable within an allelic series) with ALX3 [14]; 11.8 upbm affinity estimate (log intensity, higher = more binding, comparable within an allelic series) with HESX1 [15]; 10.2 upbm affinity estimate (log intensity, higher = more binding, comparable within an allelic series) with ALX3 [16]; 7.7 upbm affinity estimate (log intensity, higher = more binding, comparable within an allelic series) with PROP1 [17]. Moreover, the binding signal was 7.77 upbm affinity estimate (log intensity, higher = more binding, comparable within an allelic series) in the test with HESX1 [18] and 8.38 upbm affinity estimate (log intensity, higher = more binding, comparable within an allelic series) with ALX3 [19].

In the case of ATAATTGA, the binding signal is 13.1 upbm affinity estimate (log intensity, higher = more binding, comparable within an allelic series) with HESX1 [1]; 13 upbm affinity estimate (log intensity, higher = more binding, comparable within an allelic series) with HOXB4 [2]; 12.3 upbm affinity estimate (log intensity, higher = more binding, comparable within an allelic series) in the test with SHOX [3]; 13.1 upbm affinity estimate (log intensity, higher = more binding, comparable within an allelic series) with HESX1 [4]; 12 upbm affinity estimate (log intensity, higher = more binding, comparable within an allelic series) with HOXA4; 13.7 upbm affinity estimate (log intensity, higher = more binding, comparable within an allelic series) in the test with HOXB4 [5]. Besides, the binding signal with ALX1 [6] was 11.7 upbm affinity estimate (log intensity, higher = more binding, comparable within an allelic series); with ALX3 [7], 8.47 upbm affinity estimate (log intensity, higher = more binding, comparable within an allelic series); with SHOX [8], 9.68 upbm affinity estimate (log intensity, higher = more binding, comparable within an allelic series); with ALX1 [9], 11.5 upbm affinity estimate (log intensity, higher = more binding, comparable within an allelic series); in the test with ALX3 [10], 12.5 upbm affinity estimate (log intensity, higher = more binding, comparable within an allelic series); with PROP1 [11], 11.6 upbm affinity estimate (log intensity, higher = more binding, comparable within an allelic series). In addition, the binding signal with HESX1 [12] is 9.23 upbm affinity estimate (log intensity, higher = more binding, comparable within an allelic series); in the test with PROP1 [13], 11.8 upbm affinity estimate (log intensity, higher = more binding, comparable within an allelic series); in the test with ALX3 [14] it was 10.7 upbm affinity estimate (log intensity, higher = more binding, comparable within an allelic series); in the test with HESX1 [15], 11.7 upbm affinity estimate (log intensity, higher = more binding, comparable within an allelic series); with ALX3 [16], 10.2 upbm affinity estimate (log intensity, higher = more binding, comparable within an allelic series); with PROP1 [17], 7.86 upbm affinity estimate (log intensity, higher = more binding, comparable within an allelic series). Moreover, the binding signal with HESX1 [18] is 8.13 upbm affinity estimate (log intensity, higher = more binding, comparable within an allelic series); in the test with ALX3 [19], 8.62 upbm affinity estimate (log intensity, higher = more binding, comparable within an allelic series).
